Reference: ChEMBL document CHEMBL4513216, “Probing the Open Global Health Chemical Diversity Library for Multistage-Active Starting Points for Next-Generation Antimalarials” (ACS Infect Dis, 2020)
About 2,700 (4%) of roughly 68,000 compounds showed an effect of 50% or more. What follows is part of a selection rich in strong results, with near analogues and random picks from the rest.

What follows are compounds tested on Plasmodium berghei (assay: Screen against P. berghei liver stage (PbLuc), transformed with Luciferase, at 2uM). Settings: tested at 2 uM.
Assay type: functional, HepG2

| Structure (SMILES) | INHIBITION |
| --- | --- |
| CN(C)C(=O)c1c[nH]nc1C1CCN(S(=O)(=O)c2cccc(Cl)c2)CC1 | 13.02% |
| CC(C)n1ncc2c1NC(=O)CC21C(=O)Nc2c(Cl)ccc(Cl)c21 (stereo not given) | -40.36% |
| COc1cc(N2CCC3(CCCN3Cc3cnn(C)c3)CC2)ncn1 | 30.09% |
| Cc1cc(-c2cnn(CCNC(=O)C3CC3)c2C2CC2)on1 | -39.92% |
| Cc1nccn1C1CCCN(C(=O)c2ccnc(-n3ccnc3)c2)C1 (stereo not given) | -13.24% |
| COc1ccc(-c2noc(CN3CCN(c4cnccn4)CC3)n2)cc1 | 32.88% |
| COc1cc(C2(C(=O)N3CCN(CC(C)O)CC3)CC2)ccc1C (stereo not given) | -71.2% |
| O=C(NCCN1CCOCC1)c1cnc(Cc2ccc(F)cc2)s1 | -42.16% |
| NC(=O)N1CC[C@@H]2O[C@@H](COCC(=O)N3CCCC3)CC[C@@H]21 | 35.98% |
| Cn1c(CN2CCCC2)nnc1C1CCCN(C(=O)C2CCOCC2)C1 (stereo not given) | -19.54% |
| CC(C)(C)NC(=O)CN1CCCC(c2ccc(C(=O)O)cc2)C1 (stereo not given) | 31.27% |
| Cc1nc(CN(C)C2CCCN(c3ccccc3)C2)no1 (stereo not given) | 74.35% |
| Cc1nnsc1C(=O)NCCn1ccc(-c2ccncc2)n1 | -34.54% |
| COc1ccccc1OCCNCc1c(C(C)C)nn(C)c1N(C)C | 7.64% |
| CCC[C@@H]1CN(Cc2cc(OC)c3c(c2)OCO3)C[C@H]1C(=O)O | 57.75% |
| COc1cc(-c2nc3c([nH]2)CCCNC3=O)ccc1OC(C)C | -20.6% |
| Cc1cc(C(=O)NCCc2c(C)nn(C)c2C)nc(N2CCCCC2)n1 | 52.82% |
| CN1C[C@H]2CC[C@@H](C1)N(Cc1ccccc1OCCN1CCOCC1)C2 | 32.1% |
| CN(c1ccc(C(N)=O)nn1)C1CCC1 | -35.26% |
| CC(C)(C)n1ncc2c(=O)[nH]c(N3CCN(CC(F)F)CC3)nc21 | 66.74% |
| COCC(=O)N1CCCC(C(=O)N(C)CCn2ccnc2C)C1 (stereo not given) | 46.04% |
| CS(=O)(=O)N1CCO[C@@H]2CN(C(=O)COC3CCCC3)C[C@@H]2C1 | 17.4% |
| COc1ccc2c(C)c(C(=O)NC3CCN(S(C)(=O)=O)CC3)oc2c1 | 11.9% |
| CC(C)(C)n1nnnc1CN(Cc1ccccc1)Cc1ccc(Cl)cc1 | 8.33% |
| COCCCNC(=O)CN(C)C(C)c1nc(C(C)C)no1 (stereo not given) | 60.79% |
| CC(C)(C)CN1Cc2cc3c(cc2NCCC1=O)OCO3 | -15.54% |
| Cc1ccc2nc(C(=O)N(C)[C@@H]3CC[C@@H](N4CCCC4)[C@@H]3O)cn2c1 | -18.64% |

| Structure (SMILES) | INHIBITION |
| --- | --- |
| CC(c1ccc(C(=O)NCCc2nc(N)cc(O)n2)o1)N1CCCCC1 (stereo not given) | -24.78% |
| O=S(=O)(NCC1(c2cccs2)CCCC1)c1cccnc1 | 58.53% |
| COCC(=O)N(CCC(=O)OC)CC1CCCO1 (stereo not given) | 10.4% |
| Cc1nc(N2CCCCC2)ncc1-c1cc(=O)[nH]c(N2CCCC2)n1 | 17.48% |
| FC(F)(F)c1ccnc(N2CCCN(C3CCOCC3)CC2)c1 | -26.2% |
| Cc1ncsc1CNC(=O)N1CCN(Cc2ccccc2)CC1C (stereo not given) | 51.4% |
| CCN(CCc1nc2cc(C)ccc2[nH]1)C(=O)[C@@H](N)Cc1c[nH]cn1 | -2.23% |
| O=C1NCCCCC1NC(=O)N1CCc2ccccc21 (stereo not given) | 50.42% |
| CCS(=O)(=O)N(C)C1CCN(C(=O)c2cccc(Cl)c2)CC1 | -41.98% |
| Cc1nc(C)c2c(n1)CCN(C(=O)C1(C#N)CC1)CC2 | 89.37% |
| CCOc1ccc(NC(=O)N2CCOC(C(N)=O)C2)cc1C (stereo not given) | 6.22% |
| Cc1ccc(CCN2CCCC23Cc2ccccc2CNC3=O)cc1 (stereo not given) | 57.24% |
| Cc1nn(C)c(Cl)c1C1CCCN1C(=O)c1cnccn1 (stereo not given) | 3.86% |
| O=C(O)c1ccccc1-c1ccc(CNC(=O)C2CCOCC2)cc1 | 22.95% |
| CN(C)CCNC(=O)c1ccc(OC2CCN(C(=O)CO)CC2)c(Cl)c1 | 14.63% |
| O=C(c1cscn1)N1CCC2(CN(Cc3ccsc3)C2)C1 | -27.26% |
| Cc1noc(C)c1-c1cc(C2CCNCC2)ccn1 | -18.04% |
| CN(C)c1cc(C2CCCN(S(=O)(=O)C3CCCC3)C2)ccn1 (stereo not given) | 29.89% |
| CC(C)C1CN(C(=O)c2cc(=O)[nH]c(=O)[nH]2)CCCN1CC1CC1 (stereo not given) | -15.77% |
| Cc1n[nH]c(C)c1C1COCCN1C(=O)Cc1cccc(F)c1 (stereo not given) | 13.24% |
| CC(C)c1ccc(NS(=O)(=O)C=c2[nH]c(=O)n3cccc3c2=O)cc1 | 9.43% |
| Cn1ccc(CS(=O)(=O)Cc2ccccc2)cc1=O | 36.53% |
| CNC(=O)CN1CC[C@H]2CN(C(=O)c3ccc(C)cc3)C[C@H]2C1 | 51.94% |
| CCN(Cc1noc(C2CC2)n1)C(=O)c1onc2ccccc12 | 51.31% |
| CC(=O)c1c(F)cccc1NCC(O)C1CC1 (stereo not given) | 31.96% |
| O=C(Nc1ccc(F)c(-n2cccc2)c1)NC1(CCO)CCOCC1 | -13.38% |
| CCOc1ccc2[nH]c3c(N(C)CC4OCCO4)ncnc3c2c1 | 38.64% |

| Structure (SMILES) | INHIBITION |
| --- | --- |
| Cc1nnc(NC(=O)CN2CCc3nn(C)c(=O)cc3C2)s1 | 23.27% |
| COc1cc2c(cc1CN1CCn3c(CO)nnc3C1)CCC2 | 16.14% |
| CCc1ccc(NC(=O)N2C[C@H]3CC[C@@]4(N=C(C)N(C)C4=O)[C@H]3C2)cc1 | 17.4% |
| O=C(CCOCC(F)(F)F)N1CCCC(n2ccnc2)C1 (stereo not given) | 2.21% |
| Cc1ncc(C(=O)N2CCCC(n3nc(C)nc3C)C2)c(C(C)C)n1 (stereo not given) | 24.02% |
| CC(Cn1cc(Br)cn1)C(=O)Nc1ccc(Cl)cn1 (stereo not given) | 29.12% |
| Cc1cccc(CN2CCC23CCCNC3)n1 (stereo not given) | 20.51% |
| Cc1nc2c(c(N3CC=CC3)n1)CCN(c1ncccc1C(N)=O)CC2 | -11.31% |
| CC(C)n1nc(O)c2c1NC(=O)CSC2c1cnn(C)c1 (stereo not given) | 6.9% |
| CCc1ccc(C2CC(=O)Nc3c2c(=O)n(C)c2ncnn32)cc1 (stereo not given) | 56.21% |
| Cc1ccc(N2C(=O)N[C@@H]3CCN(C(=O)C4CCCC4)[C@@H]3C2=O)cc1 | -28.91% |
| CC(C)NC(=O)N(C)C(c1cccc(F)c1)c1ccccn1 (stereo not given) | -30.55% |
| C=c1ccoc1=C1NN=C(CNCCn2cccn2)O1 | 58.49% |
| CCc1cnc(CN(C(C)=O)C2CCN(CCS(C)(=O)=O)C2)o1 (stereo not given) | -9.62% |
| CC(C)c1nc2n(n1)CC(NCc1nnc(C3CC3)o1)CC2 (stereo not given) | -30.61% |
| Cn1ccnc1CN1CCN(CC(=O)NCC(F)(F)F)CC1 | 62.13% |
| CNc1[nH]nc(N)c1NC(=O)c1ccccc1 | -11.22% |
| OC(CNCCn1cccn1)c1ccc(F)c(F)c1 (stereo not given) | 21.91% |
| CCOc1ncccc1CNCc1c(C)nn(C)c1N(C)C | 47.87% |
| CN(C)CCN1CCC2(CCCN(C(=O)C3CCC3)C2)CC1 | -9.47% |
| CC[C@@H]1N(Cc2ccco2)CCC[C@]12CCC(=O)N2C | 53.46% |
| COc1ccnc(N2CCN(C(=O)Cc3csc(C)n3)CC2)n1 | 51.35% |
| COc1ccc(C(=O)NCc2ccco2)nn1 | 65.1% |
| CCc1ccc2c(c1)C(CCNC(=O)CCc1ccsc1)C(=O)N2 (stereo not given) | 57.16% |
| COc1c(CNC2CCCN(c3ncccn3)C2)c(C(C)C)nn1C (stereo not given) | 56.02% |
| CC(C)c1ncc(CN2CCCC(CO)C2)cn1 (stereo not given) | 1.42% |
| CC(C)Cn1cncc1-c1nc2c([nH]1)CC(C)(C)CNC2=O | -54.78% |

| Structure (SMILES) | INHIBITION |
| --- | --- |
| CC(CNC(=O)CCCn1cncn1)N1CCc2ccccc2C1 (stereo not given) | -48.63% |
| Cc1ccc(CN2CC[C@@H](O)[C@@H]2Cc2ccccc2)o1 | 14.65% |
| CN(Cc1ccco1)Cc1ccccc1CNC(=O)c1cnc[nH]1 | 21.27% |
| CN(C)CCn1c2c(ccc1=O)CCN(C(=O)c1cccs1)CC2 | 53.27% |
| Nc1ncccc1CN1CCCn2nc(CCC(=O)NC3CC3)cc2C1 | 26.82% |
| O=C(Nc1ccc2ncccc2c1)C1CC(=O)N(Cc2ccccn2)C1 (stereo not given) | -6.89% |
| CC(C)NC(=O)N1CCCCCC1C1CCN(c2ncccn2)CC1 (stereo not given) | 36.28% |
| CCn1cc(-c2nn3c(C(F)(F)F)nnc3s2)cn1 | -21.49% |
| N#Cc1cccc(CN2CC[C@@H]3CN(c4ncccn4)CCO[C@@H]3C2)c1 | 14.94% |
| CCC[C@H]1CN(c2cncc(C(=O)N3CCCCC3)n2)C[C@@H]1N(C)C | -16.39% |
| N#CCCCOc1cccc(CN2CCCC2c2ccc[nH]2)c1 (stereo not given) | -61.99% |
| COc1ccc2c(c1)nc1n2[C@@H](CNCc2nccs2)COC1 | 24.42% |
| CCN(CC)Cc1cc(C(=O)N2CCC3(CC2)NCCNC3=O)c(C)o1 | 64.71% |
| O=C(Cc1ccccn1)N1CCCC(c2nccn2CC2CCC2)C1 (stereo not given) | 54.47% |
| CCN(CC)S(=O)(=O)N(CC)Cc1ccc2c(c1)OCCO2 | -3.05% |
| c1cnnc(N2CCCC2CNCc2ccsc2)c1 (stereo not given) | 54.85% |
| CC(=O)NC(Cc1c[nH]c2cc(F)ccc12)C(=O)Nc1nncs1 (stereo not given) | 59.94% |
| Cc1cc(C)cc(CCC(=O)N(C)CCc2cn[nH]c2)c1 | -4.26% |
| Cc1cn(CC(=O)NC2CCN(C(=O)C3CC3)CC2)c2ccccc12 | 41.44% |
| CNS(=O)(=O)c1ccc(CNC(=O)NCC2CCCO2)cc1 (stereo not given) | 39.32% |
| Cc1ccc(NC2CCN(C(=O)COCC3CC3)CC2)nn1 | 15.28% |
| Cc1cnc(C(=O)NCC2CCOc3ccccc3C2)cn1 (stereo not given) | 10.05% |
| Cn1cc(CN2CCO[C@@H]3CN(Cc4ccoc4)C[C@@H]3C2)cn1 | -0.35% |
| Cc1cc(NC(=O)NCc2ccccn2)n(C)n1 | 29.11% |
